The list is not random: actives were taken first. Their share in the collection is about 19%.
Giardia killer – kills Giardia lamblia; activity change, % at 7.66 µM, hits read low; Giardia lamblia trophozoite viability; 340,000 compounds, 0.15% hits; in the data active = activity change below about -80%; inconclusive = between about -30% and that limit;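 note: parasites exposed to compound for two days anaerobically before the ATP read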
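ATP-content bioluminescence gauges trophozoite survival. Cells (100/well) receive compound and incubate anaerobically for 48 hrs at 37 deg C; detection reagent follows for 15-30 min at room temperature.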
IL1B secr inh – blocks inflammasome-driven IL-1 beta release | THP-1 LPS/ATP IL-1B secretion, AlphaLISA, 16 h; active compounds read low | activity change, % at 57.5 µM | 360,000 compounds, 4.7% hits | AID 743279; in the data active = activity change below about -50%; inconclusive = mostly about -30% to -49%
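THP-1 cells pretreated 1 hr with compounds (up to 57.5 uM final), then stimulated with LPS (250 ng/mL final) plus ATP (1.25 mM final); secreted IL-1B measured by AlphaLISA after 16 hr, decreased signal indicating inhibition.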
ELG1 DNA repair – blocks ELG1-dependent DNA repair in HEK293T cells. AID 504467. Potency, µM (doses to about 46.1 µM), for inactives: at the highest dose activity change, negative = inhibition, usual class: inhibitors. HEK293T ELG1-luciferase reporter, luminescence, 16 h; DNA damage induced by 5-fluorouridine. 330,000 compounds, 2.3% hits; note: potency is the fitted concentration of half-maximal effect; nearly all actives have a fitted effect of over 55% in size
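Luminescence from the luciferase reporter, measured 30 min after ONE-Glo reagent at room temperature, was the read-out. Beforehand, 2,000 cells per well were exposed for 16 hr at 37 °C to 5-fluorouridine together with compound or vehicle.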
TDP1 cell CPT – growth inhibition of DT40 Tdp1-/-;hTDP1 cells with camptothecin (screen for TDP1 inhibitors). chicken DT40 Tdp1-/-;hTDP1 cells + 20 nM CPT, ATP luminescence, 48 h. Potency, µM (titrated, usually from 46.2 µM), for the others: at the top dose activity change, negative = growth inhibition, actives largely listed as inhibitors. 420,000 compounds, 12% hits. AID 686979; note: potency is the fitted concentration of half-maximal effect; nearly all actives have a fitted effect of over 55% in size
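Chicken DT40 Tdp1-/- cells stably complemented with human TDP1 were seeded at 400 cells/well in medium containing 20 nM camptothecin, exposed to pin-transferred compounds, and grown at 37 °C for at least 48 hr. Viability was read as ATP luminescence.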
DT40 TDP1 no CPT – qHTS for Inhibitors of human tyrosyl-DNA phosphodiesterase 1 (TDP1): qHTS in cells in absence of CPT | AID 686978, 2013 | DT40 Tdp1-/- hTDP1 cells, no CPT, ATP luminescence, 48 h | Potency, µM (titrated, usually from 46.2 µM), inactives show top-dose activity change, negative = growth inhibition, hits mostly inhibitors | 420,000 compounds, 15% hits; note: potency is the fitted concentration of half-maximal effect; nearly all actives have a fitted effect of over 55% in size
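Seeded 400 DT40-hTDP1 cells/well (vehicle DMSO, no 20 nM CPT); pinned compounds; ≥48 hr at 37 °C; CellTiter-Glo luminescence as viability measure.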
TDP1 block – TDP1 (human) enzyme inhibition; 350,000 compounds, 0.28% hits; recombinant TDP1, AlphaScreen DNA substrate cleavage; AID 485290; Potency, µM (titrated, usually from 130 µM), inactives show top-dose activity change, negative = inhibition, usual class: inhibitors; note: potency is the fitted concentration of half-maximal effect; nearly all actives have a fitted effect of over 40% in size
Target sequence (Q9NUW8 whole entry, looked up): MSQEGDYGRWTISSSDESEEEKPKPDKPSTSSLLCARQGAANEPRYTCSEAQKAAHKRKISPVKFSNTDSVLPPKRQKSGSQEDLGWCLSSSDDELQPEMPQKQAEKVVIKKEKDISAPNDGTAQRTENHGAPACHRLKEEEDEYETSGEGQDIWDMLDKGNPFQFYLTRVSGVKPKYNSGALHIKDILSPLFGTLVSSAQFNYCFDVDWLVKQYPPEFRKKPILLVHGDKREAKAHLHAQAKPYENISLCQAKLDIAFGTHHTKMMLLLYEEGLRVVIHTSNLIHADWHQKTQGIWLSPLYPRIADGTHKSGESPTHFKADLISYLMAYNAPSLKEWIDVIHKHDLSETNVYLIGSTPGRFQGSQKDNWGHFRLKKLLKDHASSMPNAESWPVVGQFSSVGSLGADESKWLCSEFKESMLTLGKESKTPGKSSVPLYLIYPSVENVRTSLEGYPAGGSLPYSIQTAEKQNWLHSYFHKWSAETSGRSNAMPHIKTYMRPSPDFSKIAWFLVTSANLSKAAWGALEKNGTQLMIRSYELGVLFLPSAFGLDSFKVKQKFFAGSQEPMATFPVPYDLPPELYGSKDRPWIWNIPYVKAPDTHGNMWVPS
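Signal: AlphaScreen proximity between streptavidin donor and anti-FITC acceptor beads on intact substrate. Reaction: Tdp1 1 nM, substrate 15 nM final, 5 min RT after 15 min compound preincubation.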
An asterisk follows results filed as active; ? = inconclusive; / = not tested or not shown; [ ] = another dose, or the depositor's remark. Unless noted, calls come from the whole dose curve; as a rule, active = well fitted curve in the direction sought with a large enough effect; inconclusive = small, poorly fitted or top-dose-only effect, or another doubt; inactive = no such curve, though single readings can be large; an effect the other way counts as inactive or inconclusive. % is set by controls: 0 for no effect and ±100 for the full control effect.

SMILES | Giardia killer | IL1B secr inh | ELG1 DNA repair | TDP1 cell CPT | DT40 TDP1 no CPT | TDP1 block
CCCS(=O)(=O)c1c(S(=O)(=O)CCC)c2ccc(C(N)=O)cn2c1C(=O)c1ccc(OC)cc1 | 1 | 23 | 27% | 12% | -25% | 6%
C(=Cc1cccnc1)c1ccncc1 | -9 | -16 | / | -29% | ? | /
COc1cc(OC)c(NC(=O)CCc2nc(-c3ccc(C)cc3)no2)cc1Cl | -13 | -3 | -3% | 18µM* | 23µM* | 11%
COC(=O)C1=CN(c2ccc(Oc3ccccc3)cc2)C(N)=C(C#N)C1c1ccc(-c2ccccc2)cc1 (stereo not given) | / | -11 | / | ? | ? | /
Cc1cc2ncc(C(=O)Nc3ccsc3C(=O)O)c(C)n2n1 | 28 | 19 | ? | 13% | -26% | 9%
COC(=O)C(C(C)C)N(Cc1cc(OC)cc(OC)c1)S(=O)(=O)CCl (stereo not given) | 0 | 16 | -19% | 16µM* | 21µM* | 1%[56.1 µM]
COc1ccc(-c2nnc(SCC(=O)Nc3ccc(C)c(Cl)c3)nc2-c2ccc(OC)c(OC)c2)cc1OC | / | / | / | ? | ? | 5%
COc1cccc(N2CCN(C(=O)c3cccc(NC4=NC5CS(=O)(=O)CC5S4)c3)CC2)c1 (stereo not given) | 16 | -7 | 8% | 1% | -23% | /
Cc1ccc(C(=O)NCC(=O)NCCc2ccc(S(N)(=O)=O)cc2)s1 | 3 | 5 | ? | 1% | 2% | -9%
O=[N+]([O-])C1C(c2ccccc2)C12c1ccccc1-c1ccccc12 (stereo not given) | / | -67* | / | 1µM* | 1µM* | /
COc1ccc(Cc2nnc(NC(=O)C3CCN(C(=O)c4ccco4)CC3)s2)cc1 | 10 | 14 | -13% | 2% | ? | 0%
COc1cccc2c1cc1c(=O)n(CC(=O)NCc3ccc(C)o3)nc(C)n12 | / | / | / | -3% | -8% | 3%
CC(=O)OCC(=O)C1(O)CCC2C3CC(C)C4=CC(=O)C=CC4(C)C3(F)C(O)CC21C (stereo not given) | -7 | / | / | -11% | -17% | /
Cn1nnnc1SCCCNCc1cccc(OCc2ccccc2Cl)c1 | / | / | / | 18µM* | 16µM* | 5%
OCCOCCn1c(C(CO)Nc2nc(-c3ccccc3Br)cs2)nc2ccccc21 (stereo not given) | 36 | 7 | / | ? | -22% | /
Cc1cc(C)c(NC(=O)CSc2nc3ccccc3c3nc(CCn4cncc4C)nn23)c(C)c1 | / | / | / | 13µM* | 15µM* | 0%
CSC1(SC2=NCCN2)SC2(NCCN2)S1 | 3 | ? | / | 10µM* | 13µM* | /
O=S(=O)(NCCN1CCOCC1)c1cccc(C(F)(F)F)c1 | 1 | 25 | 0% | 2% | -1% | /
CCOc1ccc(/C=N/NC(=O)c2[nH]ncc2Br)c(O)c1 | 13 | 135 | ? | 5.2µM* | 5.2µM* | -3%
COc1ccc(-n2c(NC(=O)c3ccco3)c(C#N)c3nc4ccccc4nc32)cc1 | 11 | 4 | ? | 16µM* | 23µM* | 3%
CCN(CC)S(=O)(=O)c1cccc(C(=O)Nc2cc3oc4ccccc4c3cc2OC)c1 | -16 | 13 | ? | 16µM* | 18µM* | 6%
Cn1cnc(S(=O)(=O)N2CCC(C(=O)N3CCN(c4ccccc4F)CC3)CC2)c1 | / | / | / | 1% | -2% | 1%
CCOC(=O)c1c(-c2ccccc2)csc1NC(=O)CCN1CCOCC1 | -8 | 9 | 23µM* | ? | 23µM* | 6%
C=C1CSc2nc3ccccc3c(=O)n21 | -4 | -1 | / | -8% | -15% | -4%
FC(F)(F)c1cccc(N2CCN(Cc3nnc(-c4ccc5c(c4)OCO5)o3)CC2)c1 | / | / | / | ? | 16µM* | 2%
SMILES | Giardia killer | IL1B secr inh | ELG1 DNA repair | TDP1 cell CPT | DT40 TDP1 no CPT | TDP1 block
CC1CCCCC12NC(=O)N(CC(=O)Nc1ccc(Cl)c(S(=O)(=O)N3CCOCC3)c1)C2=O (stereo not given) | -13 | 24 | -24% | ? | 18µM* | 0%
CC[n+]1c(/C=C/Nc2ccccc2)oc2ccccc21 | 5 | -27 | -24% | 15µM* | 15µM* | 8%
Cc1ccc(CN(Cc2ccco2)C(=O)COc2cccc(C)c2C)o1 | / | / | / | 16µM* | 18µM* | 5%
Clc1ccccc1C1CC(c2ccccc2)Nc2ncnn21 (stereo not given) | -25 | -3 | 11% | 15µM* | ? | 0%
CCN1CCN(C2=C(NS(=O)(=O)c3ccccc3)C(=O)c3ccccc3C2=O)CC1 | 40 | 54 | ? | 21µM* | 16µM* | 5%
Cc1ccc(NC(=O)CC2C(=O)N(Cc3ccccc3)C(=S)N2NC(=O)c2ccccc2)c(C)c1 (stereo not given) | 2 | 5 | -18% | ? | ? | 2%
CCOc1ccccc1OCC(=O)OCC(=O)c1c(C)[nH]c2ccccc12 | -7 | 12 | -3% | -12% | -16% | /
C=CCSc1nc2ccccc2n1C(=O)/C=C/c1cc(OC)c(OC)c(OC)c1 | 4 | -104* | ? | 2.3µM* | 2.1µM* | 3%
Cc1ccc(CC2(OCCN(C)C)CCC(C(C)(C)C)CC2)cc1 (stereo not given) | -2 | -99* | / | 18µM* | 15µM* | /
Fc1ccc(-c2cc3nc(-c4ccccc4)cc(N4CCN(CCN5CCOCC5)CC4)n3n2)cc1 | 10 | -74* | ? | 12µM* | 7.3µM* | 4%
COc1cccc(N2CCN(C(=O)c3cc(C)oc3C)CC2)c1 | -6 | 11 | -11% | 12µM* | 13µM* | 5%
Cc1ccc2c(c1)-c1cc(C)nn1C(c1cc(Br)ccc1O)N2 (stereo not given) | / | / | / | ? | ? | 4%
CCOC(=O)c1c(NC(=O)COC(=O)Cc2c[nH]c3ccccc23)sc(C(=O)N(C)C)c1C | 2 | 19 | -22% | -21% | ? | /
COc1ccc(OC)c(CCNC(=O)C(C)n2c(C)c3cnn(-c4ccccc4)c(=O)c3c2C)c1 (stereo not given) | / | / | / | 21µM* | ? | 8%
O=C1CC(NNc2ccccc2)C(=O)N1c1ccc(N2CCCCC2)cc1 (stereo not given) | 6 | -2 | 15% | ? | ? | 0%
CCOC(=O)c1c(NC(=O)/C=C/c2ccc(Cl)cc2)sc2c1CCC(C)C2 (stereo not given) | / | / | / | 11% | -1% | 2%[12.3 µM]
C/C(=C\c1ccccc1)C(=O)N1CCN(Cc2ccc3c(c2)OCO3)CC1 | 14 | -69* | 7.3µM* | -20% | -14% | 5%
Cn1c(=O)c(C(=O)NNC(=O)c2ccc(Br)cc2)c(O)c2ccccc21 | 7 | 24 | ? | ? | 18µM* | /

From PubChem BioAssay
